Drawing on PubChem BioAssay (NCI), this text covers growth inhibition for 39 compounds.

SMILES strings stand for the structures. Compounds without any hit were thinned out: in the full panel of roughly 79,000, 15% have a hit. Active and inactive are the calls of the source. Rule as the data show it: active = growth inhibition above about 70%; inactive = the rest.

The nature of the assay: NCI Yeast Anticancer Drug Screen. Data for the bub3 strain (AID 167). The following applies: S. cerevisiae bub3 mutant strain, at 50.0 µM, hits give high values. The essentials:
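Readout: yeast growth inhibition, expressed relative to vehicle-only wells. The test organism is a mutant strain from a panel with lesions in DNA repair or checkpoint genes.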
For `COC(=O)/C=C\CC(=O)OC`, the growth inhibition was -11% (inactive).
Under `C/C(=N\NC(=S)N1CCC(C2CCN(C(=S)N/N=C(\C)c3ccccn3)CC2)CC1)c1ccccn1` stands 63.9% (inactive); under `CC1CCCN2C(=O)CN(Cc3ccccc3)CC(=O)N12` (centres undefined), 3.1% (inactive); under `CC1CC(O)CC(C)(C)C1.CC1CC(O)CC(C)(C)C1.CC1CC(O)CC(C)(C)C1.CC1CC(O)CC(C)(C)C1.[Ti]` (centres undefined), 32.5% (inactive).
For `NNC(=Nc1ccccc1)SCc1ccccc1`, the growth inhibition was 20.2% (inactive).
In the case of `O=C(OC(=O)c1ccc(Cl)cc1)c1ccc(Cl)cc1`, the growth inhibition is -9.2% (inactive).
With `Clc1ccccc1C(Nc1nc2ccccc2s1)Nc1nc2ccccc2s1`, the growth inhibition is -2% (inactive).
Under `CCCCCCCCCCN(CCCCCCCCCC)C(C)C(O)c1ccc2cc(Br)c3ccccc3c2c1` (centres undefined) stands -12.5% (inactive); under `O=CC(O)C(O)C(O)C(O)COC(=S)OCC(O)C(O)C(O)C(O)C=O` (centres undefined) (tested in a mixture with another compound), 6.05% (inactive); under `COc1ccc(/C=N/Nc2nc3ccccc3s2)cc1`, 1% (inactive).
In the case of `CCCCOC1NC(=O)NC(=O)C1(F)C(=O)OCC` (centres undefined), the growth inhibition is -9.55% (inactive).
On to `CCOC(=O)CC(=O)C(=O)NNC1=NCCN1`, for which the growth inhibition is 13.3% (inactive).
For `Nc1ccccc1N/N=C/c1ccccc1`, the growth inhibition is -15.3% (inactive).
Next, `CC12CCC(=O)C=C1CCC1C2CCC2(C)C1CCC2(O)C(=O)Cn1c(=O)cc[nH]c1=O` (centres undefined): -2.7% (inactive); `C/C(CC(=O)NC1=CC=C(NC(=O)C/C(C)=N\Nc2ccccc2)CC1)=N/Nc1ccccc1`: -0.1% (inactive); `CCCCCC(C)(O)CCC` (centres undefined): 6.9% (inactive).
For `CCOC(=O)CN1C(=O)CSC1=S`, the growth inhibition is 61.4% (inactive).
In the case of `CC1(C)CC2(C)Sc3ccccc3N2C(=S)N1` (centres undefined), the growth inhibition is -0.75% (inactive).
Regarding `O=[N+]([O-])c1cccc2c1ccc1nonc12`, the growth inhibition is -15.8% (inactive).
Consider `CC1=NOC(C)(O)/C1=N/O` (centres undefined), for which the growth inhibition was 9.75% (inactive).
Next, `Cc1cc(Br)ccc1NC1=CC(=O)C(=O)c2ccccc21`: 13.2% (inactive); `NC(=O)C(Cc1ccccc1)NC(=O)C1CCCN1` (centres undefined): -6.1% (inactive).
Take `OCC(O)Cn1cnc2c(NO)ncnc21` (centres undefined): the growth inhibition was 4.85% (inactive).
In the case of `CCCCNCCS`, the growth inhibition was -8.55% (inactive).
Under `COC1(c2ccc(C)cc2)c2cccc3cccc(c23)C1(O)c1ccc(C)cc1` (centres undefined) stands -4.15% (inactive).
Under `C[N+]([O-])(C/C=C/c1ccccc1)c1ccccc1` (centres undefined) stands -29.1% (inactive).
In the case of `NNC(=O)Nc1ccccc1`, the growth inhibition is -2.4% (inactive).
As for `OCC[N+]1(CCO)CCOCC1`, the growth inhibition is 5.9% (inactive).
With `CCO/C=C1/C(=O)N(C)c2c1c(=O)n(C)c(=O)n2C`, the growth inhibition is -18.1% (inactive).
With `Cc1nc2ccccc2[nH]1`, the growth inhibition is 3.45% (inactive).
In the case of `Cc1cccc(NC(=O)CSc2nnc(Cc3ccccc3)o2)c1`, the growth inhibition is -36.7% (inactive).
On to `Cc1ccc(S(=O)(=O)n2ccnc2)cc1`, for which the growth inhibition was 11.7% (inactive).
For the compound `CCCCCCCCCCCC1=C(O)C(=O)C(I)=C(O)C1=O`, the growth inhibition is 14.4% (inactive).
For `C[C@@]12CCC[C@H]1[C@@H]1CC=C3C[C@@H](S)CC[C@]3(C)[C@H]1CC2`, the growth inhibition is -6.9% (inactive).
Under `C[Si](Cn1ccc(=O)n(C[Si](C)(c2ccccc2)c2ccccc2)c1=O)(c1ccccc1)c1ccccc1` stands -2.4% (inactive); under `COc1ccc(C2CC(=O)NC2=O)cc1OC` (centres undefined), 1.8% (inactive).
As to `O=C(O)/C=N\Nc1nc2ccccc2[nH]1`, the growth inhibition is -8.05% (inactive).
Consider `CCC(=O)OCCSCCOC(=O)CC`, for which the growth inhibition is -4.4% (inactive).
Take `CC(C)[Si](C#CC[Si](C(C)C)(C(C)C)C(C)C)(C(C)C)C(C)C`: the growth inhibition was -20.3% (inactive).
